These results are taken from PubChem BioAssay (NCI).

The panel holds about 83,000 compounds, 20% with a hit somewhere; the sample as a whole holds those more often.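 Treatment: one concentration, 48 hours, 96-well format. Scoring: percent growth, with anything below 10 considered active.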 Values without a mark were called inactive. Activity calls are given as the source filed them.

Among the test systems are HCT-15 colon; SNB-75 CNS; SNB-19 CNS; U251 CNS; PC-3 prostate; SK-MEL-5 melanoma; UACC-62 melanoma; LOX IMVI melanoma; SK-MEL-28 melanoma; SK-MEL-2 melanoma; EKVX NSCLC; SN12C renal; UO-31 renal; TK-10 renal; ACHN renal; CAKI-1 renal; CCRF-CEM leukemia; MOLT-4 leukemia; A498 renal.
Common to all, as to assay: NCI-60 one-dose screen, 48 h (100 = growth as untreated, 0 = no growth, -100 = all killed)
Common to all, as to details: 10 µM unless noted

Regarding `O=C(c1ccccc1)c1ccc(Oc2ccc([N+](=O)[O-])cc2[N+](=O)[O-])cc1`, the growth in the test on HCT-15 colon was 2.7% (active); in the test on SNB-75 CNS, 85.2%; in the test on SNB-19 CNS, 77.4%; in the test with U251 CNS, 35%; in the test with PC-3 prostate, 75.4%; with SK-MEL-5 melanoma, 32.2%. In addition, the growth in the test with UACC-62 melanoma is 62%; in the test on LOX IMVI melanoma it was 5.97% (active); in the test with SK-MEL-28 melanoma it was 101%; in the test with SK-MEL-2 melanoma, 34.9%; in the test with EKVX NSCLC it was 99.6%; in the test on SN12C renal, 71.6%. Besides, the growth is 48.7% in the test on UO-31 renal; 83.4% in the test with TK-10 renal; 50.4% in the test with ACHN renal; 27.3% in the test on CAKI-1 renal; 27.4% with CCRF-CEM leukemia; 78.3% with MOLT-4 leukemia.
Take `c1ccc2nc(N/N=C3\CCCCC3C3CCCCC3)ccc2c1` (stereo not given): the growth in the test on HCT-15 colon is 33.5%; in the test with SNB-75 CNS, 70.2%; in the test on SNB-19 CNS, 76%; in the test with U251 CNS, 41.6%; in the test on PC-3 prostate it was 14%; with SK-MEL-5 melanoma, 39.7%. For the same molecule, the growth with UACC-62 melanoma was 50.8%; in the test on LOX IMVI melanoma it was 23.4%; in the test with SK-MEL-28 melanoma it was 62.6%; with SK-MEL-2 melanoma, 34.6%; in the test with EKVX NSCLC, 33.5%; in the test on SN12C renal it was 59.4%. For the same molecule, the growth was 60.9% in the test with UO-31 renal; 72.8% in the test with TK-10 renal; 44.5% in the test on ACHN renal; 43.4% in the test on CAKI-1 renal; 7.99% (active) with CCRF-CEM leukemia; 6.97% (active) in the test with MOLT-4 leukemia.
For the molecule `Cc1csc(C#Cc2cncc(O)c2)n1`, the growth was 112% with HCT-15 colon; 139% in the test on SNB-75 CNS; 112% with SNB-19 CNS; 107% with U251 CNS; 106% with PC-3 prostate; 82.6% with SK-MEL-5 melanoma. For the same molecule, the growth with UACC-62 melanoma is 98.7%; in the test with LOX IMVI melanoma, 116%; in the test with SK-MEL-28 melanoma, 111%; in the test on SK-MEL-2 melanoma, 108%; in the test on EKVX NSCLC it was 110%; with SN12C renal, 102%. Further, the growth was 121% in the test on TK-10 renal; 117% with ACHN renal; 93.8% in the test with CAKI-1 renal; 103% in the test on A498 renal; -8.24% (active) in the test on CCRF-CEM leukemia; 105% in the test on MOLT-4 leukemia.
Take `CCCc1n(Cc2ccc3ccccc3c2)cc[n+]1Cc1ccc2ccccc2c1`: the growth in the test on HCT-15 colon is 53.8%; with SNB-75 CNS, -13.9% (active); in the test with SNB-19 CNS, -7.08% (active); in the test with U251 CNS, 0.776% (active); in the test with PC-3 prostate, -2.89% (active); in the test on SK-MEL-5 melanoma, -98.1% (active). For the same molecule, the growth in the test on UACC-62 melanoma is -67.2% (active); in the test with LOX IMVI melanoma it was -84.3% (active); in the test on SK-MEL-28 melanoma it was -40.3% (active); in the test with EKVX NSCLC, 21.1%; with SN12C renal it was -3.87% (active); in the test on UO-31 renal it was 34.8%. The growth is -8.58% (active) in the test with TK-10 renal, -3.35% (active) with A498 renal, 11.8% in the test with CCRF-CEM leukemia and -5.48% (active) in the test with MOLT-4 leukemia.
As to `O=C(O)C1CCN(S(=O)(=O)c2ccc(-c3ccccc3)cc2)CC1`, the growth was 107% in the test on HCT-15 colon; 102% in the test on SNB-75 CNS; 103% in the test with SNB-19 CNS; 104% in the test with U251 CNS; 80.9% in the test on PC-3 prostate; 108% with SK-MEL-5 melanoma. In addition, the growth in the test with UACC-62 melanoma is 94.5%; in the test with LOX IMVI melanoma, 103%; with SK-MEL-28 melanoma it was 91.4%; with SK-MEL-2 melanoma, 5.44% (active); in the test on EKVX NSCLC, 103%; in the test on SN12C renal, 101%. Further, the growth in the test on UO-31 renal is 101%; with TK-10 renal, 133%; in the test on ACHN renal, 109%; in the test on CAKI-1 renal, 104%; in the test on A498 renal, 104%; in the test on CCRF-CEM leukemia it was 90.1%. The growth in the test with MOLT-4 leukemia was 107%.
Consider `COc1ccc(C2CC(c3ccc(Nc4ccnc5cc(Cl)ccc45)cc3)=NN2C(C)=O)cc1` (stereo not given), for which the growth is 44.2% with HCT-15 colon; 75.8% in the test on SNB-75 CNS; 82.4% in the test on SNB-19 CNS; 62.8% with U251 CNS; 53.3% in the test with PC-3 prostate; 5.89% (active) in the test with SK-MEL-5 melanoma. Moreover, the growth was 54.8% with UACC-62 melanoma; 60.5% in the test with LOX IMVI melanoma; 70.2% in the test with SK-MEL-28 melanoma; 107% with SK-MEL-2 melanoma; 55.7% in the test with EKVX NSCLC; 76.1% in the test with SN12C renal. Further, the growth with UO-31 renal was 64.7%; with ACHN renal, 54.8%; in the test with CAKI-1 renal, 73.2%; in the test on A498 renal, 56.1%; with CCRF-CEM leukemia, 47.2%; with MOLT-4 leukemia, 40.8%.
For `Cc1cccc2nnc(-c3ccccc3)n12`, the growth in the test with HCT-15 colon was 101%; in the test on SNB-75 CNS it was 107%; in the test with SNB-19 CNS it was 97.1%; in the test with U251 CNS, 108%; in the test with PC-3 prostate, 104%; in the test with SK-MEL-5 melanoma it was 110%. The growth with UACC-62 melanoma is 99.6%; in the test on LOX IMVI melanoma, 99.4%; in the test on SK-MEL-28 melanoma, 112%; with SK-MEL-2 melanoma, 99.1%; in the test on EKVX NSCLC, 103%; in the test on SN12C renal it was 93.7%. Besides, the growth was 85.1% in the test with UO-31 renal; 98.1% in the test on TK-10 renal; 105% in the test on ACHN renal; 105% in the test with CAKI-1 renal; 96% in the test with A498 renal; 99.3% in the test on CCRF-CEM leukemia. Further, in the test with MOLT-4 leukemia, the growth is 93.2%.
Take `O=C(CC(C(=O)c1ccccc1)N1CCN(Cc2ccccc2)CC1)c1ccccc1` (stereo not given): the growth with HCT-15 colon is 57%; in the test on SNB-75 CNS, 91.7%; with SNB-19 CNS, 99.4%; in the test with U251 CNS it was 74.9%; in the test on PC-3 prostate, 93.8%; in the test with SK-MEL-5 melanoma, 103%. For the same molecule, the growth is 101% with UACC-62 melanoma; 73.4% in the test on LOX IMVI melanoma; 112% with SK-MEL-28 melanoma; 104% in the test on SK-MEL-2 melanoma; 120% in the test on EKVX NSCLC; 99.3% in the test on SN12C renal. Besides, the growth in the test with UO-31 renal is 80%; in the test on TK-10 renal, 96.6%; with ACHN renal, 41.8%; in the test with CAKI-1 renal it was 73.5%; with A498 renal, 74.6%; in the test on CCRF-CEM leukemia, 8.48% (active). Besides, the growth in the test on MOLT-4 leukemia was 49.5%.
